This is a sample that favours compounds with a hit; in the whole collection about 15% have one here.
VP16 counter: VP16 counterscreen qHTS for inhibitors of ROR gamma transcriptional activity | Drosophila S2 Gal4-VP16 UAS-luciferase, luminescence, 20 h | Potency, µM (highest dose often 53.6 µM), for inactives: at the highest dose activity, negative = inhibition, most hits filed as inhibitors | 310,000 compounds, 3.5% hits;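 further: Gal4-VP16 expression switched on by copper sulfate through the metallothionein promoter; nearly all actives have a fitted effect of over 50% in size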
RORg inh: qHTS for inhibitors of ROR gamma transcriptional activity; Drosophila S2 Gal4-RORgamma UAS-luciferase reporter, 20 h; Potency, µM (titrated, usually from 53.6 µM), for inactives: at the highest dose activity change, negative = inhibition, most hits filed as inhibitors; 310,000 compounds, 5.4% hits; further: nearly all actives have a fitted effect of over 60% in size
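Read-out: Photinus luciferase luminescence; inhibitors lower reporter signal. Insect Schneider cells with Gal4-ROR gamma fusion under metallothionein promoter, UAS reporter; 700 uM final copper sulfate induction, 20 hr, ambient temperature.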
TDP1 cell noCPT: qHTS for Inhibitors of human tyrosyl-DNA phosphodiesterase 1 (TDP1): qHTS in cells in absence of CPT; DT40 Tdp1-/- hTDP1 cells, no CPT, ATP luminescence, 48 h; Potency, µM (titrated, usually from 46.2 µM), for inactives: at the top dose activity change, negative = growth inhibition, most hits filed as inhibitors; 420,000 compounds, 15% hits; AID 686978, 2013; further: nearly all actives have a fitted effect of over 55% in size
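DT40 Tdp1-/-;hTDP1 cells, no CPT (DMSO vehicle only), 400 cells/well; compounds pin-transferred; ≥48 hr, 37 °C; CellTiter-Glo 30 min RT dark, luminescence read.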
ELG1 DNA repair: qHTS screen for small molecules that inhibit ELG1-dependent DNA repair in human embryonic kidney (HEK293T) cells expressing luciferase-tagged ELG1; HEK293T ELG1-luciferase reporter, luminescence, 16 h; DNA damage induced by 5-fluorouridine; Potency, µM (doses to about 46.1 µM), without a hit: top-dose activity change, negative = inhibition, most hits filed as inhibitors; 330,000 compounds, 2.3% hits; AID 504467, 2011; further: nearly all actives have a fitted effect of over 55% in size
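Overnight (16 hr) co-exposure of 2,000 cells/well to 5-fluorouridine and compound at 37 °C preceded detection. Luciferase was quantified via ONE-Glo luminescence; loss of signal denotes inhibition.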
ALOX12 inh: Primary qHTS assay for inhibitors of human arachidonate 12S-lipoxygenase (ALOX12): Round 2. 580,000 compounds, 1.1% hits. Potency, µM (titrated, usually from 108 µM), for the others: at the top dose activity change, negative = inhibition, usual class: inhibitors. purified 12hLO, xylenol orange hydroperoxide absorbance. AID 1671190, 2021
Target sequence (P18054 whole entry, looked up): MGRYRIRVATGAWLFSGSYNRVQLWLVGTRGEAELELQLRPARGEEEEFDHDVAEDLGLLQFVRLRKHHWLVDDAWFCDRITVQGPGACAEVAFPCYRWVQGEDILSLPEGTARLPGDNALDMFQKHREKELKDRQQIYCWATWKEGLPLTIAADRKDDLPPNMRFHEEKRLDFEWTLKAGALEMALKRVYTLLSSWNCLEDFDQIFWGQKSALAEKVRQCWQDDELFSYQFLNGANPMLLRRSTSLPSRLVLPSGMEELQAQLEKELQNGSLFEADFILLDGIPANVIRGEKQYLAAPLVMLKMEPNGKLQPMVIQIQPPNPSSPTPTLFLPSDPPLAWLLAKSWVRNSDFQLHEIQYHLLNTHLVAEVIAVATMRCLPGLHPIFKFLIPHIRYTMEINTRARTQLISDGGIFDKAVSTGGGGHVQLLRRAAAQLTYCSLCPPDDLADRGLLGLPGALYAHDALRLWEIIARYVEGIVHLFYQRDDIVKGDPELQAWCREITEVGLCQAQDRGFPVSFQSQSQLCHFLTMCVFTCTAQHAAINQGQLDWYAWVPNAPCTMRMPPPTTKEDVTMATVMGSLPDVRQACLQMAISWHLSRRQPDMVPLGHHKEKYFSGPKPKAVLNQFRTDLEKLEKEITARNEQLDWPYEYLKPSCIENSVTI
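Hydroperoxide product was detected by ferrous iron/xylenol orange as the 573 to 405 nm absorbance ratio. Arachidonic acid at 40 uM (final) was turned over for 30 min at room temperature by 150 nM human 12hLO, pH 7.0 Hepes buffer, after 15 min compound preincubation.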
DT40 TDP1 CPT: qHTS for Inhibitors of human tyrosyl-DNA phosphodiesterase 1 (TDP1): qHTS in cells in presence of CPT. chicken DT40 Tdp1-/-;hTDP1 cells + 20 nM CPT, ATP luminescence, 48 h. Potency, µM (doses to about 46.2 µM), for the others: at the top dose activity change, negative = growth inhibition, most hits filed as inhibitors. 420,000 compounds, 12% hits. AID 686979, 2013; further: nearly all actives have a fitted effect of over 55% in size
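Cell growth measured by CellTiter-Glo luminescence after a minimum 48 h, 37 C compound exposure with 20 nM CPT in Tdp1-knockout DT40 cells stably expressing hTDP1, seeded 400/well; qHTS titration format.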
* marks the source's active call; other numbers are inactive results; ? = inconclusive; nt = not tested or not shown; ! = not confirmed by another sample; [ ] = remark or other dose. The call rests on the fitted dose curve; in most records, active means well fitted curve in the direction sought with a large enough effect; inconclusive means small, poorly fitted or top-dose-only effect, or another doubt; inactive means no such curve, though single readings can be large; an effect the other way counts as inactive or inconclusive. On the % scale 0 is the no-effect control and ±100 the full control effect; potency means the concentration at half of the fitted maximal effect.

SMILES	VP16 counter	RORg inh	TDP1 cell noCPT	ELG1 DNA repair	ALOX12 inh	DT40 TDP1 CPT
COc1ccc(C(=O)Oc2cccc3c(OC)ccc(C=O)c23)cc1OC	nt	nt	nt	nt	-8%	nt
Cc1ccc(C(=O)O)cc1C	nt	nt	nt	nt	6%	nt
COC(=O)c1c(-c2cc(OC)cc(OC)c2)sc2ccc(OC)cc12	nt	nt	?	-2%	-14%	?
O=C(Nc1ccncc1)C1COc2ccccc2O1 (configuration not stated)	?	9%	-30%	-3%	0%	?
Clc1cccc(Nc2ncnc3ccc(Br)cc23)c1	4%	?	?	?	-5%[57.4 µM]	26µM*
CC(=O)c1ccc(NC(=O)Cn2c(-n3nc(C)cc3C)nc(C)cc2=O)cc1	nt	nt	18µM*	nt	0%	?
CN1C(=O)c2cccn2CC1CNS(=O)(=O)Cc1ccccc1 (configuration not stated)	nt	nt	nt	nt	10%	nt
COc1ccc(C(C(=O)NC2CCCC2)N(C(=O)c2ccoc2C)c2ccc(C)c(C)c2)cc1 (configuration not stated)	-8%	32%	13µM*	0%	-4%	?
Cn1c(SCc2nc3ccccc3o2)nnc1-c1ccc(Cl)cc1	nt	nt	nt	nt	-2%	nt
COc1ccc(NC(=O)c2cc(C3CCCCN3C(=O)c3cc(F)ccc3C)on2)c(C)c1 (configuration not stated)	nt	nt	8.2µM*	nt	13%	12µM*
COc1cc(C(C)=O)ccc1Oc1ncnc2c1cnn2-c1ccccc1	25%	7%	?	14%	-2%	?
COc1ccccc1C(=O)Nc1ccccc1C(C)C	nt	nt	nt	nt	-6%	nt
C/C(=N\NC(N)=S)C(=O)O	nt	nt	nt	nt	20%	nt
CCOC(=O)CN(C)Cc1cn[nH]c1-c1ccc2cc(OC)ccc2c1	15%	?	13µM*	3%	?	16µM*
O=c1c2c(ncn2C2CCCC2)n(Cc2ccccc2)c(=O)n1CCOc1ccccc1	-2%	?	-14%	?	11%	-7%
COc1ccccc1N1CCN(C(=O)c2sc3ncnc(N4CCN(c5ccccn5)CC4)c3c2C)CC1	-18%	19%	4.6µM*	18µM*	nt	4.6µM*
Cc1cc(Nc2ccc(Br)cc2F)n2nc(C)nc2n1	7.9µM*	3.2µM*	-11%	8%	?	?
COc1ccc(S(=O)(=O)N2CCCCC2c2cc(C(=O)Nc3ccccc3)no2)cc1 (configuration not stated)	nt	nt	-25%	nt	0%	-18%
Cc1cc(=O)[nH]c2ccc(Cl)cc12	-3%	-6%	-10%	?	15%[57.4 µM]	0%
CC(=O)c1ccccc1NC(=O)COC(=O)C1CCCN1S(=O)(=O)c1ccccc1F (configuration not stated)	nt	nt	11%	?	3%	-17%
CCn1cc(C(=O)O)c(=O)c2cnc(N3CCN(C(=S)NC(=O)c4ccccc4)CC3)nc21	1%	2.5µM*	-10%	7%	-1%	-16%
Cc1ccc(NC(=O)N2CCC(N3CCN(Cc4ccccc4)C(=O)C3=O)CC2)cc1Cl	nt	nt	15µM*	nt	-30%	?
CCN(CC)c1ccc(NS(=O)(=O)c2ccc(-c3cnc(C4CC4)o3)cc2)c(C)c1	nt	nt	16µM*	nt	-23%	12µM*
Cc1ccc(Cn2c(CNS(=O)(=O)c3ccc(C(C)(C)C)cc3)nc3cccnc32)cc1	nt	nt	?	nt	-17%	?
COc1ccc(CCNC(=O)Cc2c(C)c3ccc(O)c(C)c3oc2=O)cc1	nt	nt	nt	nt	-59%	nt
SMILES	VP16 counter	RORg inh	TDP1 cell noCPT	ELG1 DNA repair	ALOX12 inh	DT40 TDP1 CPT
O=C(NCCN1CCN(S(=O)(=O)c2ccc3ccccc3c2)CC1)C(=O)Nc1ccc(F)cc1	nt	nt	nt	nt	3%	nt
COC(=O)c1cccc(COC(=O)C2Cc3ccccc3C(=O)O2)c1 (configuration not stated)	nt	nt	nt	nt	4%	nt
C=CC[C@H](CC(=O)OC(C)(C)C)C(=O)OC[C@H]1CCCN1C(=O)[C@H](CC=C)CC(=O)NCCO	nt	nt	-15%	7%	0%	-2%
Cc1ccc2cccc(OCc3ccccc3)c2n1	-1%	14µM*	-12%	12%	16%	11%
CCOC(=O)Cn1nnnc1CN(Cc1ccc(OC)cc1)Cc1cc2cc(C)cc(C)c2[nH]c1=O	nt	-4%[0.365 µM]	26µM*	1%	3%	23µM*
CCN(c1ccccc1)S(=O)(=O)c1ccc(OC)c(NC(=O)CNCCc2ccccc2)c1	-6%	-32%	21µM*	?	0%	26µM*
C/C(=N\Nc1cc(N2CCOCC2)ncn1)c1ccccc1	-53%	?	?	?	29%	23µM*

High-throughput results (PubChem)
